Among all 300,000 compounds or so, about 520 (0.17%) were called active. What follows is part of a selection rich in actives, with near analogues and random picks from the rest. A number with no mark means an inactive call. No stated cut-off is given here; in the data, active means inhibition above about 50%; inconclusive means no clear call, values can overlap the other calls; inactive means below that.
Test: PubChem AID 1554
Details: BJeLR (HRASV12) viability, CellTiter-Glo ATP luminescence, 48 h; active compounds read high; concentration not given here

First: CC(C)(C)c1ccc(/C=C2\SC(=O)N=C2N)cc1
Second: Cc1cccc(NC(=O)/C=C/c2ccc3c(c2)OCO3)n1
The inhibition of the first is higher: -2.23% for the first, -11.7% for the second.

Compared with `CC(NC(=O)CC1SC(N)=NC1=O)c1ccccc1` (configuration not stated), `COc1ccc(COC(=O)NC(C(=O)O)c2ccccc2)cc1` (configuration not stated) is lower in inhibition: 4.16% for the first, -0.701% for the second.

First: Brc1ccc2c(c1)[C@H]1OCC[C@H]1[C@@H](c1cccs1)N2
Second: CN(C)N1C(N)=C(C#N)C(c2ccc(Br)cc2)C2=C1CCCC2=O (configuration not stated)
The inhibition of the first is higher: 10.2% for the first, -10.4% for the second.

Going from `CC(C)Cn1c(=O)c2ccccc2n2c(CCC(=O)NCc3ccccn3)nnc12` to `O=C(CCC(=O)n1ncc2ccccc21)NCc1ccccc1Cl`, the inhibition rises from -6.38% to 2.75%.

Going from `COc1cc(NS(=O)(=O)c2ccc(NC(=S)NC(=O)c3ccc(Br)cc3)cc2)ncn1` to `COc1ccc(NC(=O)CN(C)C(=O)c2ccc(NC3CC3)c([N+](=O)[O-])c2)cc1`, the inhibition rises from -4.7% to -1.94%.

Compared with `O=C1C2CCCN2C(=O)N1CCCCN1CCN(c2cccc(C(F)(F)F)c2)CC1` (configuration not stated), `COc1ccccc1CCC(=O)OCC(=O)N1CCN(S(=O)(=O)c2ccc(C)cc2C)CC1` is lower in inhibition: -4.72% for the first, -5.89% for the second.

Going from `Cc1ccccc1NC(=O)c1nn(-c2ccc(F)c(F)c2)ccc1=O` to `CCN1C(=O)[C@@H]2[C@@H](c3ccc(-c4ccccc4)cc3)N3CCCC[C@@]3(C(=O)OC)[C@@H]2C1=O`, the inhibition rises from -12.5% to 6.3%.

Compared with `CSCCC(NC(=O)COc1ccccc1)C(=O)OCCOc1ccc(Br)cc1` (configuration not stated), `COc1ccc(CN(C)C(=O)CC(c2ccccc2)c2ccccc2)cc1` is lower in inhibition: 5.25% for the first, 3.85% for the second.

Going from `CCOC(=O)C1=C(CSc2nnnn2C)N(C)C(=O)NC1c1ccccc1` (configuration not stated) to `CCOC(=O)C1CCN(S(=O)(=O)c2ccc3c(c2)N(C(C)=O)CCO3)CC1`, the inhibition rises from 0.916% to 6.7%.

Going from `CCN(CC)CCCN=C(N)N` to `N#C/C(=C(\O)C(F)(F)F)c1nnc2n1CCCCC2`, the inhibition rises from -2.78% to -1.07%.

Molecule `Nc1nc(-c2sc3nc4c(cc3c2N)CCCC4)nc(N2CCOCC2)n1` has an inhibition of -1.17%.

For `COc1ccc(C(CCN(Cc2ccc(OC)c(OC)c2)C(=O)CCl)c2ccccc2)cc1` (configuration not stated), the inhibition was 85.3% (active).

Source: PubChem BioAssay AID1554 (Broad Institute, 2009)
